Assay outcomes deposited in PubChem BioAssay by National Center for Advancing Translational Sciences (NCATS).
HP1b chromo inh: inhibitors of HP1-beta chromodomain binding to methylated histone tails. P83916. Potency, µM (series often up to 114 µM), for inactives: top-dose activity change, negative = inhibition, actives largely listed as inhibitors. AlphaScreen HP1-beta / biotin-H3K9me3 peptide binding. AID 540317. 390,000 compounds, 0.56% hits; further: potency means the concentration at half of the fitted maximal effect; nearly all actives have a fitted effect of over 70% in size
Target sequence (P83916 whole entry, looked up): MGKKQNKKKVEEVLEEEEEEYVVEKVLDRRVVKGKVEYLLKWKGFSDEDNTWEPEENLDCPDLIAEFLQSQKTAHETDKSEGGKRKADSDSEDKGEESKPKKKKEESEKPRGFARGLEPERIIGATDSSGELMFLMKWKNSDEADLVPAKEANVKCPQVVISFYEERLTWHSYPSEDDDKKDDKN
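Compound inhibition of the preformed complex between 50 nM HP1-beta and 50 nM biotinylated H3K9me3 peptide was read by AlphaScreen. Buffer was PBS pH 7.4 with 0.01% Tween-20. Incubations ran 30 min at room temperature, with 10 ug/mL donor/acceptor beads.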
PLK1 PBD block: blocks phosphopeptide binding to human PLK1 polo-box domain | Potency, µM, for the others: max response, negative = inhibition, most hits filed as inhibitors | Plk1 PBD binding of FITC phosphopeptide, fluorescence polarization | 360,000 compounds, 2.8% hits | AID 720504; further: potency means the concentration at half of the fitted maximal effect; series mostly up to about 57 µM; on the % scale 0 is the no-effect control and ±100 the full control effect; nearly all actives have a fitted effect of over 65% in size
G9a block: blocks human histone lysine methyltransferase G9a; Potency, µM (top dose mostly 102 µM), without a hit: top-dose activity, negative = inhibition, hits mostly inhibitors; 350,000 compounds, 8.8% hits; G9a H3K9 monomethylation, AlphaScreen, 2 h; Q96KQ7; AID 504332; further: potency means the concentration at half of the fitted maximal effect; on the % scale 0 is the no-effect control and ±100 the full control effect; nearly all actives have a fitted effect of over 75% in size
Target sequence (Q96KQ7 913-1193 limits assumed): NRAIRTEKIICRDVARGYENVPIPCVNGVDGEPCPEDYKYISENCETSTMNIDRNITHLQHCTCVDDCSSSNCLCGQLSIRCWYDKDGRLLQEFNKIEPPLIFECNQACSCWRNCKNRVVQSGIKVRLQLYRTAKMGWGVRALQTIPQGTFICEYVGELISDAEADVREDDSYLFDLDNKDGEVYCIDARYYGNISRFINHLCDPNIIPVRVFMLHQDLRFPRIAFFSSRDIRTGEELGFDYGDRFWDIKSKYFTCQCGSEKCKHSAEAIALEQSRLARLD
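Enzyme 20 nM + cpd, 15 min RT; add b-H3K9 pep 500 nM / SAM 20 uM; 2 h RT; anti-H3K9me1 Ab 0.5 ug/mL + SA donor / anti-rabbit acceptor beads 20 ug/mL each, 10 min; AlphaScreen read.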
PI5P4K alpha inh: inhibitors of human PI5P4K alpha; P48426; PI5P4Kalpha enzyme, ADP-Glo luminescence, 60 min; stronger effect = lower value; max response, %; 330,000 compounds, 1.2% hits; AID 652105; active means max response of -50% or lower; inconclusive means between -30% and -50%; inactive means -30% or higher; further: value at the top dose of about 77 µM; on the % scale 0 is the no-effect control and ±100 the full control effect
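Luminescence from ADP-Glo served as readout of PI5P4Kalpha activity in a qHTS format. Reaction: enzyme, substrate, compound, ATP at 5 microM final, 60 min at RT.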
BAZ2B block: blocks human BAZ2B. Q9UIF8. AlphaScreen BAZ2B-H3K14Ac peptide displacement. Potency, µM (titrated, usually from 114 µM), without a hit: top-dose activity change, negative = inhibition, usual class: inhibitors. 360,000 compounds, 4.4% hits; further: potency means the concentration at half of the fitted maximal effect; on the % scale 0 is the no-effect control and ±100 the full control effect; nearly all actives have a fitted effect of over 60% in size
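BAZ2B (50 nM) with biotin-H3(5-23)K14Ac peptide (50 nM) in PBS pH 7.4, 0.01% Tween-20, preformed 30 min, then compound 30 min at room temperature; top concentration 110uM. AlphaScreen streptavidin donor/nickel chelate acceptor beads (10 ug/mL final), 20 min dark, signal read.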
JMJD2A Tudor inh: inhibitors of human JMJD2A Tudor domain | AID 504339 | AlphaScreen JMJD2A-Tudor / H3K4me3 peptide binding | O75164 | 390,000 compounds, 4.4% hits | Potency, µM (top dose mostly 114 µM), for the others: at the top dose activity change, negative = inhibition, actives largely listed as inhibitors; further: potency means the concentration at half of the fitted maximal effect; on the % scale 0 is the no-effect control and ±100 the full control effect; nearly all actives have a fitted effect of over 50% in size
Starred values were filed as active, the others as inactive; ! = a repeat was not active; [ ] = dose if it differs, or a comment. In the library only some 12% were active in any assay of this set; here they are far more common. Unless noted, the call rests on the fitted dose curve; in most records, active means well fitted curve in the direction sought with a large enough effect; inconclusive means small, poorly fitted or top-dose-only effect, or another doubt; inactive means no such curve, though single readings can be large; an effect the other way counts as inactive or inconclusive.

CC(C)C(c1nnnn1Cc1ccc(F)cc1)N1CCN(c2ccc(O)cc2)CC1 (stereo not drawn) was read as HP1b chromo inh 71µM*, PLK1 PBD block -9%, G9a block 13µM*, PI5P4K alpha inh -13, BAZ2B block -33% and JMJD2A Tudor inh 40µM*.
`CC(=O)c1ccc(N2CCN(c3ncnc4c3cnn4C)CC2)cc1` gave HP1b chromo inh -4%, G9a block 8%[59 µM], BAZ2B block 2% and JMJD2A Tudor inh -9%.
Cc1ccc(S(=O)(=O)N2C[C@]3(O)C[C@@H]4C(=O)N(c5ccccc5)C(=O)[C@@H]4C[C@]3(OC(=O)NC3CCCC3)C2)cc1 was read as PLK1 PBD block inconclusive and PI5P4K alpha inh -2.
Fc1ccc2c(c1)C1C=CCC1C(c1cc3c(cc1Br)OCO3)N2 (stereo not drawn) was read as HP1b chromo inh -24%, PLK1 PBD block -3%, G9a block -39%[12.7 µM], BAZ2B block -36%[57.1 µM] and JMJD2A Tudor inh 45µM*.
For COc1ccc(N2C(N)=C(C#N)C(c3cccnc3)C3=C2CC(C)(C)CC3=O)cc1 (stereo not drawn) the results were HP1b chromo inh 44%, PLK1 PBD block -20%, G9a block 11µM*, PI5P4K alpha inh 5, BAZ2B block -4% and JMJD2A Tudor inh -22%.
Cc1ccc(C(=O)/C=C\C(=O)c2ccc(C)cc2)cc1 was read as HP1b chromo inh -5%, PLK1 PBD block 6.7µM*, G9a block 1.6µM*, PI5P4K alpha inh -16, BAZ2B block -10% and JMJD2A Tudor inh -19%.
COc1ccc(OC)c2sc(NC(=O)C3=COCCO3)nc12 was read as HP1b chromo inh 33%, PLK1 PBD block -4%, G9a block -6%, PI5P4K alpha inh 4, BAZ2B block 7% and JMJD2A Tudor inh -4%.
Screening Cc1cc(C)c(C(=O)N2CCCC(Nc3ccc(F)cc3)C2)o1 (stereo not drawn) returned HP1b chromo inh 4%, PLK1 PBD block -7%, G9a block 79µM*, PI5P4K alpha inh 3, BAZ2B block inconclusive and JMJD2A Tudor inh -26%.
Screening CN1C/C(=C/c2ccccc2[N+](=O)[O-])C(=O)/C(=C\c2ccccc2[N+](=O)[O-])C1 returned HP1b chromo inh 9%, PLK1 PBD block -18%, PI5P4K alpha inh -18 and JMJD2A Tudor inh -15%.
For CCCOc1ccccc1C(=O)N1CCCCC1CCN1CCCCC1 (stereo not drawn) the results were HP1b chromo inh 35%, G9a block 6%[59 µM], BAZ2B block -2% and JMJD2A Tudor inh -9%.
`CSc1ccc(CNC(=O)Cc2ccc(NC(=O)C3=C(C)OCCS3)cc2)cc1` gave HP1b chromo inh 41%, PLK1 PBD block 6%, G9a block -9%, PI5P4K alpha inh inconclusive, BAZ2B block -21% and JMJD2A Tudor inh 1%.
`CCn1c2ccccc2c2cc(NC(=O)CN3CCCC3)ccc21` gave HP1b chromo inh -14%, PLK1 PBD block -11%, G9a block inconclusive, PI5P4K alpha inh -4, BAZ2B block -43% and JMJD2A Tudor inh inconclusive.
Screening Cc1ccc(S(=O)(=O)N2CCC(C(=O)Nc3nnc(-c4ccco4)s3)CC2)cc1 returned HP1b chromo inh -7%, PLK1 PBD block -7%, G9a block -9%[12.7 µM], BAZ2B block inconclusive and JMJD2A Tudor inh -16%.
`CCCCSc1nnc2c(n1)OC(c1ccc(Br)s1)N(C(C)=O)c1ccccc1-2` (stereo not drawn) gave HP1b chromo inh 16%, G9a block 10µM*, BAZ2B block inconclusive and JMJD2A Tudor inh inconclusive.
For O=C1CCCC(=O)C1C(=O)C1CCN(S(=O)(=O)c2ccccc2)CC1 the results were HP1b chromo inh inconclusive, PLK1 PBD block inconclusive, G9a block 14%, PI5P4K alpha inh -12, BAZ2B block -13% and JMJD2A Tudor inh 56µM*.
For O=C(c1cc2cc(Br)ccc2o1)N1CCCC1 the results were HP1b chromo inh -13%, PLK1 PBD block 27µM*, G9a block 24%, PI5P4K alpha inh -24, BAZ2B block -17% and JMJD2A Tudor inh -31%.
CC(=NNS(=O)(=O)c1ccc([N+](=O)[O-])cc1)c1ccc(C)cc1 was read as HP1b chromo inh inconclusive, PLK1 PBD block -9%, PI5P4K alpha inh 6 and JMJD2A Tudor inh -32%.
Screening CCn1c(CNC(=O)c2ccc(OC)cc2)nnc1SCC(=O)Nc1ccc(F)cc1 returned HP1b chromo inh 29%, G9a block 6%[59 µM], BAZ2B block -3% and JMJD2A Tudor inh -3%.
`CCOC(=O)C1CCCN(c2c(C(=O)c3ccc(OCC)cc3)cnc3ccccc23)C1` (stereo not drawn) gave HP1b chromo inh 6%, G9a block inconclusive, BAZ2B block -39% and JMJD2A Tudor inh inconclusive.
`O=C(CNc1ccccc1)N/N=C/c1c(O)ccc2ccccc12` gave HP1b chromo inh 24%, PLK1 PBD block 4%, G9a block -13%, PI5P4K alpha inh -5, BAZ2B block -1% and JMJD2A Tudor inh -15%.
`Cc1c(Cl)c([N+](=O)[O-])nn1CC(=O)NCC(C)C` gave HP1b chromo inh 14%, PLK1 PBD block -5%, PI5P4K alpha inh -1, BAZ2B block -16% and JMJD2A Tudor inh -3%.
CCCOc1ccc(CSC2=NCCN2)cc1[N+](=O)[O-] was read as HP1b chromo inh 39%, PLK1 PBD block 1%, PI5P4K alpha inh -4, BAZ2B block -6% and JMJD2A Tudor inh 11%.
`NC(c1ccccc1)c1ccncc1` (stereo not drawn) gave HP1b chromo inh 29%, PLK1 PBD block 1%, G9a block 45µM*, PI5P4K alpha inh -1, BAZ2B block inconclusive and JMJD2A Tudor inh 4%.
Cc1ccc2[nH]c(-c3cccc(F)c3)cc(=O)c2c1 was read as HP1b chromo inh 44%, PLK1 PBD block -6%, G9a block 0.28µM*!, PI5P4K alpha inh -1, BAZ2B block 5% and JMJD2A Tudor inh -8%.
For COc1cccc(C(=O)NCCSCc2ccccc2Cl)c1 the results were HP1b chromo inh 46%, PLK1 PBD block -13%, G9a block 35%, PI5P4K alpha inh -2, BAZ2B block 2% and JMJD2A Tudor inh 5%.
`CCOCCc1nnc(NC(=O)c2cccc(F)c2)s1` gave HP1b chromo inh 6%, PLK1 PBD block 27µM*, G9a block -3%, PI5P4K alpha inh 2, BAZ2B block -4% and JMJD2A Tudor inh -28%[11.4 µM].
N[C@@H](Cc1cnc[nH]1)C(=O)O was read as G9a block 6µM*!.
`Oc1ccccc1C1C=C(c2ccc3c(c2)OCO3)NC(c2cccc(F)c2)N1` (stereo not drawn) gave HP1b chromo inh 20% and JMJD2A Tudor inh inconclusive.
